# CHO-K1 Ca PAM = nonselective calcium activators in parental CHO-K1 cells, primary screen, counter-screen for M1 PAM project, cell-based, Fluo-8 calcium fluorescence, full deck, 1536-well; ATP EC20; 0% at ATP EC20, 100% at ATP max; activation, % at 3 µM; actives 0.02% (n = 360,000);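 active = activation above the run cutoff, the mean activation of all test compounds plus 3 SD, cut at about 40% in these data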;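 also: peak over basal fluorescence ratio in a 140 s read after ATP addition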
# M1 ag parental = counter-screen for M1 agonists: effect in parental CHO-K1 cells | Fluo-8 calcium fluorescence; scaled to maximal ATP response, vehicle zero | activation, % at 3 µM | actives 0.48% (n = 360,000) | AID 602248, 2012; in the data active = activation above about 15%;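 also: untransfected CHO-K1 host cells lacking M1 receptor as counterscreen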
# M1 antag = human M1 muscarinic receptor antagonists, primary screen, CHO-K1 cells, Fluo-8 calcium fluorescence, 1536-well; inhibition, % at 3 µM; actives 1.3% (n = 360,000); CHO-K1 hM1, ACh EC80 antagonist; Muscarinic acetylcholine receptor M1 (Homo sapiens), P11229;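 active = percent inhibition above its own plate's cutoff, namely the mean of that plate's compound wells plus 3 SD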;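 also: peak over basal fluorescence ratio during 140 s after agonist addition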
# Target sequence (P11229 whole entry, looked up): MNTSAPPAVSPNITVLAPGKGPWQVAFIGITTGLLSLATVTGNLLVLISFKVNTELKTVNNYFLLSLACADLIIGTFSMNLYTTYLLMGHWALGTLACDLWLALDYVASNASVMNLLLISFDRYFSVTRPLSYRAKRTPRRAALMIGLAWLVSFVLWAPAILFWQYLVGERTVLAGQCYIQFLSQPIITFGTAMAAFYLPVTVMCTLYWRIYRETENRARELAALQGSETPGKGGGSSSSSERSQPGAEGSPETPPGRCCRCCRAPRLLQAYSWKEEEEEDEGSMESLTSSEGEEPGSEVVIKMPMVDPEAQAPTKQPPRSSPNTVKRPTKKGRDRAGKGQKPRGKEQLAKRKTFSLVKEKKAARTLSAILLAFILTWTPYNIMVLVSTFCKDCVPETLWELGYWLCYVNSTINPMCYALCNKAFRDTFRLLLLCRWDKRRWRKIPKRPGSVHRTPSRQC
# M1 PAM = human M1 muscarinic receptor positive allosteric modulators, primary screen, CHO-K1 cells, Fluo-8 calcium fluorescence, 1536-well; Muscarinic acetylcholine receptor M1 (Homo sapiens), P11229; CHO-K1 hM1, ACh EC20; 0% = ACh EC20, 100% = maximal ACh; activation, % at 3 µM; actives 0.088% (n = 360,000); in the data active = activation above about 19%, passing the limit was not always enough
# CHRM1 agonist = human M1 muscarinic receptor agonists, primary screen, Fluo-8 calcium fluorescence, CHO-K1 cells, HTS | Muscarinic acetylcholine receptor M1 (Homo sapiens), P11229 | CHO-K1 hM1, agonist mode; 0% DMSO, 100% acetylcholine EC100 | activation, % at 3 µM | actives 0.33% (n = 360,000);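 active = activation above the run's mean compound activation plus 3 SD, cut at about 16% in these data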;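 also: peak over basal fluorescence ratio within a 140 s kinetic read after compound addition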
# CHO-K1 Ca antag = nonselective inhibitor or artifact in parental CHO-K1 cells. inhibition, % at 3 µM. ATP-induced calcium, Fluo-8 fluorescence. actives 0.6% (n = 360,000);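 active = inhibition above a per-plate cutoff, the plate's mean sample inhibition plus 3 SD, cut at about 24% in these data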
# Hits are given with their value; n = inactive; x = no result given. The list is not random: actives were taken first. Their share in the collection is about 2.4%.
SMILES,CHO-K1 Ca PAM,M1 ag parental,M1 antag,M1 PAM,CHRM1 agonist,CHO-K1 Ca antag
O=C(Nc1ccncc1)Nc1cccc(Cl)c1,n,n,n,n,n,n
c1ccc(CCC2CCCCN2Cc2nc(-c3ccc4c(c3)OCO4)no2)nc1 (stereo not drawn),n,n,35,n,n,n
O=C(CN1CCN(Cc2ccc(Cl)cc2)C1=O)NCCCN1CCN(c2ccc(F)cc2)CC1,n,n,n,n,n,n
CCn1c(SCC(=O)c2ccc(NS(=O)(=O)c3ccccc3)cc2)nnc1-c1cccs1,n,n,n,n,n,24
O=C(Cn1cnc2ccccc21)N1CCc2ccccc21,n,n,n,n,n,28.1
COc1ccc(N2CCN(C(=O)c3ccc(C)c(Cl)c3)CC2)cc1,n,n,n,n,n,29.5
CC(C)c1nnc(NC(=O)COc2ccc3c(c2)OCO3)s1,n,n,n,n,n,n
CC(=O)NC1C(OC(=O)/C=C/c2ccccc2)OC(COC(C)=O)C(OC(C)=O)C1OC(C)=O (stereo not drawn),n,n,n,n,n,n
CCC(C)N(C)Cc1cccc(C2(O)CCN(S(=O)(=O)c3ccc(F)c(C)c3)CC2)c1 (stereo not drawn),n,n,81.4,n,n,n
CCCc1c(O)nc(SCCN(CCC)CCC)[nH]c1=O,n,n,n,n,n,27.0
CCC1CCCCN1CCNC(=O)C1CCN(S(=O)(=O)c2cccc3nsnc23)CC1 (stereo not drawn),n,n,52,n,n,n
Cc1c(NC(=S)NC(=O)c2ccc(Cl)cc2)c(=O)n(-c2ccccc2)n1C,n,n,n,n,n,n
O=C(O)c1c[nH]c2ccc([N+](=O)[O-])cc2c1=O,n,n,n,n,n,n
c1ccc(OCCN2CCNCC2)cc1,n,n,n,n,n,n
COc1ccc(NS(=O)(=O)c2ccc(C(=O)N3CCC(C)CC3)cc2)cc1,n,31,n,n,36,n
O=C(O)CC(c1ccc(Cl)cc1)N1Cc2ccccc2C1=O (stereo not drawn),n,n,n,n,n,n
O=C(Nc1ccc(-n2ccc(C(F)(F)F)n2)cc1)Nc1cccc(Cl)c1,n,n,45.2,n,n,30.5
O=C(c1ccc(S(=O)(=O)c2cccc(Cl)c2)c([N+](=O)[O-])c1)N1CCN(c2ccccn2)CC1,n,16,58,n,n,26
COc1ccc(NC(=O)CCCn2cnc3ccccc3c2=O)c(OC)c1,n,n,n,n,n,n
CN1CCCCC1(C)C(=O)NCc1ccc(F)cc1 (stereo not drawn),n,n,n,n,n,25
O=C(NCc1ccccc1Br)c1cccs1,n,n,n,n,n,n
CCN(CC1CCCN(CCc2cccc(F)c2)C1)C(=O)c1cc2ccccc2o1 (stereo not drawn),n,n,53,n,n,n
COc1ccc(Cl)cc1C(=O)NNC(=O)COC(=O)CCN=C1NS(=O)(=O)c2ccccc21,n,n,n,n,n,n
CCOC(=O)C1CCN(C(=O)CCC(=O)NCCc2ccc(Cl)cc2)CC1,n,n,n,n,n,n
CN1CCN(NC(=O)c2cn(-c3ccccc3)nc2-c2ccc(OC(F)F)cc2)CC1,n,n,n,n,n,n
SMILES,CHO-K1 Ca PAM,M1 ag parental,M1 antag,M1 PAM,CHRM1 agonist,CHO-K1 Ca antag
CC(C)(C)NC(=O)COC(=O)c1c2c(nc3ccccc13)CCC2,n,n,31,n,n,n
CCCN(C(=O)c1cc(Cl)nc2ccccc12)c1c(N)n(Cc2ccccc2)c(=O)[nH]c1=O,n,n,n,n,n,n
CN1CCC(OC(=O)COc2ccc(Br)cc2)CC1,n,n,30.6,n,n,n
CCC(Oc1cc(Cl)ccc1Cl)C(=O)N1CCCN(C)CC1 (stereo not drawn),n,n,n,n,n,n
Cc1ccc(C2C3=C(CC(C)(C)CC3=O)Nc3n[nH]c(C)c32)cc1 (stereo not drawn),n,n,n,n,n,25
CCc1ccc(Cn2nnc(C(=O)Nc3ccc(OC)cc3OC)c2N)cc1,n,n,n,n,25,n
COc1ccccc1Nc1nc2c(C)cccc2cc1C#N,n,n,n,n,n,n
CC1(C(=O)NC2CCCC2)CCC(=O)N1CCOc1ccccc1 (stereo not drawn),n,n,n,n,n,28.4
COc1c(O)cc2c(c1O)C1OC(CO)C(O)C(O)C1OC2=O (stereo not drawn),n,n,n,n,48,28
CCN(CC)CC(O)CN1c2ccccc2Sc2ccccc21 (stereo not drawn),n,n,51,n,n,n
Fc1ccc(C(CCCn2nnc(-c3cccnc3)n2)c2ccc(F)cc2)cc1,n,n,27,n,n,n
CC1CCN(C(=O)CNC(=O)c2ccc(Cl)cc2Cl)CC1,n,n,n,21.8,n,31.4
CC(=O)c1cccc(OCc2cc(C(=O)N3C[C@@H](C)O[C@@H](C)C3)no2)c1,n,n,n,n,n,59
CC1CCCN(CCCOc2ccc(Cl)cc2Br)C1 (stereo not drawn),n,n,n,n,n,n
O=C(CSc1cn(Cc2cccc(F)c2)c2ccccc12)NCc1ccc(F)cc1,n,n,31,n,n,n
O=C1[C@H]2C(c3ccccc3)=NN(c3ccccc3)[C@H]2C(=O)N1c1ccccc1,n,n,n,n,n,n
O=C(Cn1cccc1C(=O)c1ccccc1)NCc1ccc2c(c1)OCO2,n,n,n,n,n,53
CC[C@@H]1Cc2[nH][nH]c(=O)c2[C@@H](c2ccc(Cl)cc2)O1,n,n,x,x,x,n
N=C1c2ccccc2CN1c1ccc(S(=O)(=O)N2CCCCC2)cc1,n,n,74,n,n,n
COc1cc(/C=N/NC(=O)C(=O)/C=C2\NC3(CCCC3)Cc3ccccc32)ccc1O,n,n,n,n,22,n
O=P(O)(CCc1ccccc1)CN1CCCCC1,n,n,n,n,n,n
S=c1[nH]nc(-c2ccncc2)n1/N=C/C=C/c1ccccc1,n,n,n,n,n,n

# Screening data deposited in PubChem BioAssay by The Scripps Research Institute Molecular Screening Center.
